A selection: hits, their analogues and other compounds. The true share with any hit is near 10%.
JMJD2A Tudor: qHTS Assay for Inhibitors of JMJD2A-Tudor Domain; Lysine-specific demethylase 4A (Homo sapiens), O75164; AID 504339, 2011; AlphaScreen JMJD2A-Tudor / H3K4me3 peptide binding; actives 4.4% (n = 390,000); Potency, µM (highest dose often 114 µM), actives largely listed as inhibitors; also: nearly all actives have a fitted effect of over 50% in size
CtBP-E1A blk: qHTS Assay for Inhibitors of the CtBP/E1A Interaction; CtBP / adenovirus E1A interaction (AlphaScreen); AlphaScreen GST-E1A/His-CtBP binding, 1536-well; stronger effect = lower value; activity change, % (no concentration beside the values); actives 0.49% (n = 340,000); in the data active = activity change below about -65%; inconclusive = mostly about -30% to -63%
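In 5 uL wells, 23 nL compound meets equimolar GST-E1A and His-CtBP (5X stock 125 nM each) for 2 h, 37 °C. Beads (5X, 50 ug/mL) then 1 h, 37 °C, dark.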
HP1b chromo inh: HTS for Inhibitors of HP1-beta Chromodomain Interactions with Methylated Histone Tails. actives 0.56% (n = 390,000). Chromobox protein homolog 1 (Homo sapiens), P83916. Potency, µM (top dose mostly 114 µM), most hits filed as inhibitors. AlphaScreen HP1-beta / biotin-H3K9me3 peptide binding; also: nearly all actives have a fitted effect of over 70% in size
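AlphaScreen: HP1-beta (50 nM) preformed 30 min with biotin-H3(1-18)K9me3 peptide (50 nM) in PBS pH 7.4, 0.01% Tween-20. Compound added for 30 min at RT, then streptavidin donor/nickel chelate acceptor beads (10 ug/mL) for 30 min.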
Six1-Eya2 blk: qHTS Assay for Inhibitors of the Six1/Eya2 Interaction; Homeobox protein SIX1 (Homo sapiens) + Protein phosphatase EYA2 (Homo sapiens), …; AlphaScreen GST-Six1/His-Eya2 binding, biochemical; stronger effect = lower value; activity change, % (concentration not given with the values); actives 0.56% (n = 360,000); AID 651725, 2012; in the data active = activity change below about -65%; inconclusive = mostly about -30% to -63%
Target sequence (O00167 whole entry, looked up): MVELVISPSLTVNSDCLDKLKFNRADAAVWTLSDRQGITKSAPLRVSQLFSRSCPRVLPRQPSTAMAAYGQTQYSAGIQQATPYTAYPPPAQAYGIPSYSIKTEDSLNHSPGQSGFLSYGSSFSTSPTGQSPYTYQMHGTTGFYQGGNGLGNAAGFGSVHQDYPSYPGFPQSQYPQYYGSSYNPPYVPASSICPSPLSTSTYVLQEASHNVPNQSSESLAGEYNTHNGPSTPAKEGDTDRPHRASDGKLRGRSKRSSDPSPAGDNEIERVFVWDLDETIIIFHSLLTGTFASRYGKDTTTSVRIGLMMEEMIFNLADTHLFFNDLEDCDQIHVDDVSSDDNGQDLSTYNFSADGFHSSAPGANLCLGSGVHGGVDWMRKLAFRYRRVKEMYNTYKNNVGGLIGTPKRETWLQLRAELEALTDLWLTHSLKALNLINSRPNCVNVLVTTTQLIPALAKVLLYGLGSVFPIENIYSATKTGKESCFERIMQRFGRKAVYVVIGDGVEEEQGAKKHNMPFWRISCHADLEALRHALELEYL
Target sequence (Q15475 whole entry, looked up): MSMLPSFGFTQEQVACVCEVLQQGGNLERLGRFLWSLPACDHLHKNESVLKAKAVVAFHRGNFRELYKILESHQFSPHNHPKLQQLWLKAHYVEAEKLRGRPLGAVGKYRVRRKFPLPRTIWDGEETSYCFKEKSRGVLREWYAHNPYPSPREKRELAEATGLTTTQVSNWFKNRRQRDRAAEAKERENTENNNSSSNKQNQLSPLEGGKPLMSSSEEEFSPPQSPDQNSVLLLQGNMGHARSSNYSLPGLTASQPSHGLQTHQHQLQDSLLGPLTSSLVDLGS
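Compounds are tested against tagged Six1 and Eya2 proteins bridged by glutathione donor and nickel acceptor beads; after a one-hour incubation at 37 °C without light, AlphaScreen emission is recorded.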
G9a block: qHTS Assay for Inhibitors of Histone Lysine Methyltransferase G9a; Histone-lysine N-methyltransferase EHMT2 (Homo sapiens), Q96KQ7; G9a H3K9 monomethylation, AlphaScreen, 2 h; Potency, µM (series often up to 102 µM), usual class: inhibitors; actives 8.8% (n = 350,000); also: nearly all actives have a fitted effect of over 75% in size
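Quantitative HTS format: methyltransferase activity on a biotin-tagged H3K9 peptide is measured by AlphaScreen, using a rabbit anti-monomethyl-H3K9 antibody with streptavidin donor and anti-IgG acceptor beads. Final levels are 20 nM enzyme, 500 nM peptide, 20 uM SAM; 2 h RT.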
BAZ2B block: qHTS Assay for Inhibitors of BAZ2B | AlphaScreen BAZ2B-H3K14Ac peptide displacement | Potency, µM (titrated, usually from 114 µM), most hits filed as inhibitors | actives 4.4% (n = 360,000); also: nearly all actives have a fitted effect of over 60% in size
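Multi-concentration screen (max 110 uM) measuring displacement of acetylated histone H3 peptide from BAZ2B by AlphaScreen, using 50 nM protein, 50 nM peptide and 10 ug/mL streptavidin donor plus Ni-chelate acceptor beads.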
Numbers stand for hits; i = inactive; ? = inconclusive; nt = not tested or not shown; ! = not confirmed by another sample; [ ] = remark or other dose. Unless noted, calls follow the shape of the dose curve; as a rule, active = well fitted inhibition curve with a large enough effect; inconclusive = small, poorly fitted or top-dose-only effect; inactive = no such curve, though single readings can be large or run the other way.

SMILES	JMJD2A Tudor	CtBP-E1A blk	HP1b chromo inh	Six1-Eya2 blk	G9a block	BAZ2B block
OC(CN1CCN(c2ccccc2)CC1)Cn1c2ccccc2c2ccccc21 (stereo not drawn)	?	i	i	i	31.6µM	?
Cc1cccc(-[n+]2c(C)cc(C)c3c(=O)[nH]c(=O)[nH]c32)c1	i	i	i	i	50µM	i
CCOC(=O)c1[nH]c(C)c(C(=O)NC2CCCCC2)c1C	i	i	i	i	79.4µM	i
CC(=O)Nc1ccc(Nc2nc(Nc3ccc(Cl)cc3)nc(N3CCOCC3)n2)cc1	i	nt	i	nt	nt	nt
CC1=CC(C)(C)n2c(O)c(N=NC(N)=S)c3c(C)ccc1c32	i	i	i	i	i	i
COc1ccc(-c2nc3cnc(N(C)C)nc3n(C[C@H]3CCCO3)c2=O)cc1	nt	nt	nt	nt	i[0.501 µM]	nt
O=C(N/N=C/c1cccc(O)c1)c1ccc(-n2cnnn2)cc1	i	i	i	i	i	i
CCc1ccccc1NC(=O)Cn1nc(-c2cc(C)ccc2C)c2c(c1=O)CCCC2	i	nt	i	nt	i	i
Oc1ccc(/C=N/n2cnn(Cc3ccccc3Cl)c2=S)c(O)c1	?	i	i	i	3.2µM	i
NC[C@@H]1O[C@@H](O[C@H]2[C@H](O)[C@@H](O[C@@H]3O[C@@H](CO)[C@H](O)[C@@H](N)[C@@H]3O)[C@H](N)C[C@@H]2N)[C@@H](O)[C@H](O)[C@H]1O	nt	nt	nt	nt	i	nt
O=C(OCC#CCSc1nnc(-c2cccc3ccccc23)o1)c1ccc(F)c(F)c1	i	nt	nt	nt	nt	nt
N#Cc1c(-c2cccnc2)c2c([nH]c1=S)CCCC2	1.4µM	i	?	i	0.71µM	i
Cc1n[nH]c(=S)n(/N=C/c2cccc([N+](=O)[O-])c2)c1=O	?	-66.2	i	?	i	i
Cc1[nH]c2ccccc2c1Cc1nnc(SCC(N)=O)o1	i	i	i	i	i	i
Cc1cccc(C2CN(C)CCc3c2cc(O)c(O)c3Cl)c1 (stereo not drawn)	i	i	i	i	24µM	i
Cc1cc(C)c(C(=O)c2cccs2)c(C)c1	i	i	i	i	nt	nt
O=S(=O)(Nc1ccc(NS(=O)(=O)c2ccccc2)c(Cl)c1)c1ccccc1	i	i	i	i	nt	nt
Fc1ccc(Cn2c(-c3cccc(Br)c3)nc3ccccc32)cc1	i	nt	i	nt	i	i
CCOc1cc(C(=O)Nc2cc3c(cc2N2CCOCC2)n(C)c(=O)n3C)cc(OCC)c1OCC	25µM!	i	i	i	i	i
O=C(Nc1nnc(-c2ccc(F)cc2)o1)c1ccco1	79µM	i	i	i	i[12.7 µM]	50µM
CCCCc1nc2cc(C(=O)N3CCCCC3C(=O)OC)ccc2o1 (stereo not drawn)	22µM	i	i	i	i	i
CCN(CC)CCCNc1ncnc2c1cnn2-c1ccc(C)c(C)c1	i	nt	i	nt	i	i
C=CCN1CCCC1CNC(=O)c1cc(S(N)(=O)=O)cc(OC)c1OC (stereo not drawn)	nt	nt	nt	nt	i[12.7 µM]	nt
CCC(CC)C(=O)Nc1c(C)n(C)n(-c2ccccc2)c1=O	i	i	i	i	i	i
Cc1ccc(CNC(=O)CSc2nc3c(sc4ccccc43)c(=O)n2CCCC(=O)NCCO)cc1	i	nt	i	nt	i	i
SMILES	JMJD2A Tudor	CtBP-E1A blk	HP1b chromo inh	Six1-Eya2 blk	G9a block	BAZ2B block
CC(=O)C1=C(O)C(=O)N(CCCN2CCOCC2)C1c1ccccc1[N+](=O)[O-] (stereo not drawn)	i	i	?	i	?	?
COc1cccc(N2CCN(C3C4CC5CC(C4)CC3C5)CC2)c1 (stereo not drawn)	i	i	i	i	50.1µM	?
CCOc1cccc(C(=O)N(Cc2ccc(F)cc2)Cc2ccco2)c1	i	nt	i	nt	i	i
COc1ccccc1OCCCCN1CCN(C(c2ccccc2)c2ccccc2)CC1	?	i	?	i	i	?
COc1ccc(OC)c([C@@H]2Nc3ccc(C(=O)O)cc3[C@@H]3C=CC[C@@H]32)c1	?	nt	i	nt	?	i
C[C@](N)(Cc1ccc(O)c(O)c1)C(=O)O	20µM	i	?	i	0.447µM!	15.8µM
COc1cccc(N2CCN(C3CC(=O)N(c4ccc(F)c(Cl)c4)C3=O)CC2)c1 (stereo not drawn)	i	i	i	i	?	i
CCc1cccc(C)c1NC(=O)CCS(=O)(=O)c1ccc2c(c1)oc(=O)n2C	79µM	nt	?	nt	10µM	i
COc1cccc(CNCc2ccc(OC)c3ccccc23)c1OC	3.2µM	i	40µM	i	i[2.33 µM]	20µM
CCOc1ccccc1CNS(=O)(=O)c1cnc(N)nc1	i	nt	i	nt	i	i
Cc1ccc(Cn2c(CN3CCC(C(=O)NCc4ccccc4C)CC3)cc3ccccc32)cc1	i	nt	i	nt	i	i
CC(=O)Oc1ccc2occ(/C=N/c3cc(=O)[nH]c(=S)[nH]3)c(=O)c2c1	i[11.4 µM]	i	i	i	11µM	i
N#Cc1c(NC(=O)c2ccncc2)sc2c1CCC2	63µM	i	i	i	11µM	50µM
CCCNc1nc(NCC)nc(OC)n1	i	i	i	i	i	i
Cc1ccccc1N1C(S)=C(C#N)C(=O)NC1c1cccs1 (stereo not drawn)	i	i	i	i	7.94µM	?
NN1C(=O)/C(=C\c2ccco2)SC1=S	?	i	i	i	25µM	45µM
CS(=O)(=O)c1ccccc1-c1nnc(NC(=O)c2ccco2)o1	20µM	i	i	i	14µM	50µM
Cc1nc(N2CCN(C)CC2)c2nnn(Cc3ccccc3)c2n1	i	nt	i	nt	nt	nt
O=C(CSc1cn(CCNC(=O)c2c(F)cccc2F)c2ccccc12)Nc1ccc(F)cc1	i	nt	i	nt	i	i
C#CCOc1c(Cl)cc(/C=C2/C(=O)ON=C2C)cc1OCC	i	i	i	i	39.8µM	i

Bioassay records: PubChem, National Center for Advancing Translational Sciences (NCATS)
